Each structure is given as a SMILES string. In all, about 330,000 compounds went through this assay and about 10,000 (3%) were called active.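 How the source made its calls: active means inhibition of at least 50% at 8 µM in the primary screen; inactive means the rest.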 The sample as a whole holds a higher share of actives than the screen did.

Chain of Protein Mdm4 (Homo sapiens) + E3 ubiquitin-protein ligase Mdm2 (Homo sapiens) (O15151 whole entry, looked up): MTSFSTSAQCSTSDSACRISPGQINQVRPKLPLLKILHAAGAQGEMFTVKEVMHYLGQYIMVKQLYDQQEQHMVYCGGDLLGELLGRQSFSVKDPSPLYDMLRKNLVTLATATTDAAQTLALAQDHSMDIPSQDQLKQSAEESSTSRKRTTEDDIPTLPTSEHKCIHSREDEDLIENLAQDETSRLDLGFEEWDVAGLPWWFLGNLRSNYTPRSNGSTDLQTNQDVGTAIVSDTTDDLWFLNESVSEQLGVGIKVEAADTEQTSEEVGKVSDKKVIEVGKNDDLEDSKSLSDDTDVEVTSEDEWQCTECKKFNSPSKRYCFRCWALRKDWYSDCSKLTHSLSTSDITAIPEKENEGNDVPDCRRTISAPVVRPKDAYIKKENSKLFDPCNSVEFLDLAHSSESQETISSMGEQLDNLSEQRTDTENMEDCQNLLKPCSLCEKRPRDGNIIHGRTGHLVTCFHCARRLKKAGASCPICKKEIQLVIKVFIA
Chain of Protein Mdm4 (Homo sapiens) + E3 ubiquitin-protein ligase Mdm2 (Homo sapiens) (Q00987 whole entry, looked up): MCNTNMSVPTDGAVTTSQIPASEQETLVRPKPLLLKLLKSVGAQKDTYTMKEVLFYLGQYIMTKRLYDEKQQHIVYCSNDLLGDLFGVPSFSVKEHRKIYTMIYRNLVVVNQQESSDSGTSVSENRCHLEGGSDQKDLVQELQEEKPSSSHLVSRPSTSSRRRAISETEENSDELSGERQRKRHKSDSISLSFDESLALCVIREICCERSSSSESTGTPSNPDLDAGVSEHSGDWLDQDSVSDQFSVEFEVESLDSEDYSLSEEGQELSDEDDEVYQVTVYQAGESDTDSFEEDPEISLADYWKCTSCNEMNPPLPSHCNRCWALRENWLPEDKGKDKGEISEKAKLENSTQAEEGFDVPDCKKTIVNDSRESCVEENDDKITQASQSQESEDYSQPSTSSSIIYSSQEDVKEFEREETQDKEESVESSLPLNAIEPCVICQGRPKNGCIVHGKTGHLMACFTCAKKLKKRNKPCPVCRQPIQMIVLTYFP

This assay has as its target Protein Mdm4 (Homo sapiens) + E3 ubiquitin-protein ligase Mdm2 (Homo sapiens) (UniProt O15151+Q00987). The assay can be described thus: inhibitors of human Mdm2-MdmX association, primary screen, cell-based, luminescence, split luciferase, SaOS-2, uHTS (AID 485346). As to conditions: SaOS-2 split-luciferase Mdm2/MdmX complementation, at 8 µM, hits give high values.
The inhibition is the change of the read-out against control, counted positive when it falls. For `O=C1C2(Cl)C3(Cl)C4(Cl)C(Cl)(Cl)C5(Cl)C3(Cl)C1(Cl)C5(Cl)C24Cl` (stereo not given), the inhibition was 99.3% (active).
As to `O=C(NC(c1ccc(Cl)cc1)P(=O)(Oc1ccccc1)Oc1ccccc1)OCc1ccccc1` (stereo not given), the inhibition was 18.9% (inactive).
The value for `Cc1cc(=O)oc2c(C)c(OCC(=O)N3CCN(Cc4ccc5c(c4)OCO5)CC3)ccc12` was 1.14% (inactive).
With `CC(Cc1ccccc1)NCCC(c1ccccc1)c1ccccc1` (stereo not given), the inhibition was 63% (active).
Regarding `O=C(O)c1ccccc1NC(=O)C1C2CCC(O2)C1C(=O)O` (stereo not given), the inhibition is 40.4% (inactive).
`O=C1NC(=O)N(CCc2ccc(F)cc2)C(=O)/C1=C/C=C/c1ccccc1`: the inhibition is 99.4% (active).
The value for `Cc1ccc(C)c(NC2=NCCCS2)c1` was 11.6% (inactive).
The value for `O=C1NC(=O)C(C/C=C/c2ccccc2)C(=O)N1` was -4.93% (inactive); that for `COC1=CC=C2[C@H]3Cc4ccc(OC)c5c4[C@@]2(CCN3C)C1O5` (stereo not given in full) was 11% (inactive); that for `CC(C(=O)Nc1ccc(Cl)cc1Cl)N1CC=C(c2ccccc2)CC1` (stereo not given) was -0.882% (inactive).
Regarding `Cc1cc2ccccn2c1C(C[N+](=O)[O-])c1c(F)cccc1Cl` (stereo not given), the inhibition is 97.4% (active).
Take `CCCCCn1c(=O)c(C(=O)NCc2ccccc2)c(O)c2ccccc21`: the inhibition is 62.6% (active).
As for `CC(C)c1c(CN(C)C(C)Cc2ccccc2)n(C)n(-c2ccccc2)c1=O` (stereo not given), the inhibition was -0.74% (inactive).
For `CCCCC(=O)N/N=C/c1c(O)n(CC)c(=S)n(CC)c1=O`, the inhibition is 10.6% (inactive).
Take `CNC(=S)N/N=C1\C2CN3CCN(C2)CC1(c1ccccc1)C3`: the inhibition was -27.4% (inactive).
On to `c1ccc(CCNC2CCCCCC2)cc1`, for which the inhibition is 24.6% (inactive).
The value for `O=C1NC(=O)C(CCc2ccccn2)(Cc2cccc(Cl)c2Cl)C(=O)N1c1ccc(Br)cc1` (stereo not given) was 17.3% (inactive); that for `Cn1c(C(=O)N2CCC(C(=O)N3CCC4(CC3)OCCO4)CC2)cc2sccc21` was -1.94% (inactive).
As for `COc1ccc(CCn2c(O)c(C=NCCCn3ccnc3)c(=O)[nH]c2=O)cc1OC`, the inhibition was -17.9% (inactive).
`Cc1cccc2c(CCN)c[nH]c12`: the inhibition was 13.4% (inactive).
As to `CC[C@H]1CC2CN3CCc4c([nH]c5ccccc45)C(C(=O)OC)(C2)C13` (stereo not given in full), the inhibition is 33.7% (inactive).
As to `CCOc1ccc(-c2cc(C)[n+](CCN(CC)CC)c(-c3ccc(OCC)cc3)c2)cc1`, the inhibition was 90.7% (active).
As for `CC(=O)c1ccc(OC(NC(=O)Cc2ccccc2)C(Cl)(Cl)Cl)cc1` (stereo not given), the inhibition is 6.38% (inactive).
In the case of `O=Cc1cn(Cc2ccc(F)cc2Cl)c2ccccc12`, the inhibition was 50.9% (active).
On to `CCCCC(=O)N/N=C/c1c(O)n(-c2ccccc2)c(=O)[nH]c1=O`, for which the inhibition was 10.7% (inactive).
Consider `O=c1c2ccccc2nc(/C=C/c2ccco2)n1-c1ccccc1O`, for which the inhibition is -1.65% (inactive).
Regarding `CCOP(=O)(OCC)C(NC(=O)c1ccc(OC)cc1)C(Cl)(Cl)Cl` (stereo not given), the inhibition was 16.4% (inactive).
For the molecule `CC(=NCc1ccc2c(c1)OCO2)c1c(O)[nH]c(=O)[nH]c1=O`, the inhibition was -16% (inactive).
For the molecule `CC(=C1C(=O)c2ccccc2C1=O)N1CCN(CCN=Cc2c(O)n(C)c(=O)n(C)c2=O)CC1`, the inhibition was -1.58% (inactive).
In the case of `CC(=O)N1CN2CN(C(C)=O)CC(C(=O)c3ccc(Br)cc3)(C2)C1`, the inhibition was 26.2% (inactive).
In the case of `NCCc1ccc(S(=O)(=O)F)cc1`, the inhibition was 5.92% (inactive).
The same measure for `c1ccc(C2NCc3ccccc3-n3cccc32)cc1` (stereo not given): 19.8% (inactive).
Turning to `OC1/C(=C/c2ccc(C(F)(F)F)cc2)N2CCC1CC2` (stereo not given), the inhibition is 17.5% (inactive).
On to `CCC(=O)c1ccc(OCC(=O)N2CCN(CC(=O)Nc3ccc(C)cc3)CC2)cc1`, for which the inhibition was 30% (inactive).
For `CNC(=O)O/N=C(\N)Cc1csc2ccc(Cl)cc12`, the inhibition was 97.6% (active).
Turning to `CCNc1nc2[nH]c(=O)c3c(c2s1)OC(N)=C(C#N)C3c1cccs1` (stereo not given), the inhibition was 17.9% (inactive).
The same measure for `COC(=O)C1=C(c2ccc(F)cc2OCc2ccccc2)C[C@@H]2CC[C@H]1N2C(=O)NCc1ccc(Cl)cc1`: 55.7% (active); for `CC12CN3CC(C)(CN(C1)C3c1cccs1)C2` (stereo not given): -26.1% (inactive); for `CN1CCN(/N=C/c2c[nH]c3ccccc23)CC1`: -22.1% (inactive).
The same measure for `COc1ccc(C2N3CC(C)(C)CN23)cc1` (stereo not given): 4.71% (inactive); for `COC(=O)C1=C(c2ccc(-c3ccccc3)c(F)c2)C[C@@H]2CC[C@H]1N2C(=O)NCc1ccc(F)cc1`: 21.7% (inactive).
For the molecule `O=C(Nc1cccc2ccccc12)N1CCC2(CC1)OCCO2`, the inhibition is -30% (inactive).
Turning to `Cc1ccc(-c2cc(C(=O)N3CCC4(CC3)OCCO4)no2)cc1`, the inhibition is -32.3% (inactive).
As for `COC(=O)C1=C(c2ccc(F)cc2OCc2ccccc2)C[C@@H]2CC[C@H]1N2C(=O)NCc1ccc(C(C)(C)C)cc1`, the inhibition was 48.4% (inactive).
For `O=C(c1cc2nc(-c3ccccc3)cc(-c3ccccc3)n2n1)N1CCC2(CC1)OCCO2`, the inhibition is 55.7% (active).
As for `CN(C)C(=O)Oc1cc(=O)n2c3c(cccc13)CCC2`, the inhibition is 19.2% (inactive).
Take `O=C1NC(=O)N(Cc2ccco2)C(=O)/C1=C\c1ccc(-c2ccc(F)cc2)o1`: the inhibition is -9.82% (inactive).
The same measure for `CCCCCCCCCCCCn1ccc(=N)cc1`: 97.2% (active); for `O=c1c2ccccc2nc(/C=C/c2ccc(F)cc2)n1-c1ccccc1O`: 60.9% (active); for `CC(C)n1c(=O)c(C=Nc2ccc(Br)cc2)c(O)n(Cc2ccco2)c1=O`: -33.1% (inactive).
Consider `COC(=O)C1=C(c2ccc(F)cc2OCc2ccccc2)C[C@@H]2CC[C@H]1N2C(=O)NCc1ccc2[nH]ccc2c1`, for which the inhibition was 52.5% (active).
Consider `COc1ccc(CCn2c(O)c(C=NC3CC3)c(=O)[nH]c2=O)cc1OC`, for which the inhibition was 24.7% (inactive).
As to `COc1ccc2[nH]c3c(c2c1)CCN[C@H]3C`, the inhibition was 9.11% (inactive).
On to `CN(C)CCN(CC1CCCN(Cc2ccccc2F)C1)C(=O)Cc1ccc(F)c(F)c1` (stereo not given), for which the inhibition was 15.4% (inactive).
In the case of `COC(=O)C1=C(c2ccccc2OCc2ccccc2)C[C@@H]2CC[C@H]1N2C(=O)NCc1ccc(OC)cc1`, the inhibition is 12.6% (inactive).
As to `COc1ccccc1N=C1SCCCN1C`, the inhibition was -4.32% (inactive).
The same measure for `CC(=O)N(C1=NCCCS1)c1ccccc1F`: 14.4% (inactive); for `CC(=O)NC(=O)NC(C)Cc1ccccc1` (stereo not given): 15.7% (inactive).
Consider `CC1(C)Cc2c(C#N)c(N3CCNCC3)nc(-c3ccco3)c2CS1`, for which the inhibition is 62% (active).
For the molecule `c1ccc2sc(C3CCCNC3)nc2c1` (stereo not given), the inhibition is -26.6% (inactive).
Consider `Cc1cccc(-n2c(O)c(C=NC34CN5CN(CN(C5)C3)C4)c(=O)[nH]c2=O)c1`, for which the inhibition was -8.36% (inactive).
The value for `CCCCC(=O)N/N=C/c1c(O)n(CCC2=CCCCC2)c(=O)[nH]c1=O` was 50.4% (active); that for `CCOc1ccc(C2SCC(=O)Nc3c2c(C)nn3C2CCOC(C)(C)C2)cc1` (stereo not given) was 3.37% (inactive); that for `COC(=O)N(c1ccc(OC)cc1)P1(=S)OCCC(C)O1` (stereo not given) was 7.17% (inactive).
Take `COC(=O)C1=C(c2ccc(F)cc2OCc2ccccc2)C[C@@H]2CC[C@H]1N2C(=O)NCc1ccc(OC)c(OC)c1`: the inhibition is 14.8% (inactive).
Consider `CCOP(=O)(OCC)C(O)c1ccc(OC)cc1OC` (stereo not given), for which the inhibition was 19.2% (inactive).
The value for `N#CC1=C(N)Oc2c(c(=O)oc3ccccc23)C1c1ccccc1OC(=O)c1cccs1` (stereo not given) was 62.3% (active).
The same measure for `CNC(=O)O/N=C(\N)Cc1csc2ccccc12`: 78.8% (active); for `CC(Cc1ccccc1)NC=O` (stereo not given): 12.4% (inactive); for `C/C(=N/O)c1ccc2ccc3ccccc3c2c1`: -52.9% (inactive).
Take `CCCn1c(C(=O)c2ccccc2OC)nc2ccccc21`: the inhibition is 10.6% (inactive).
For the molecule `CC[N+]1(C)CCCC(OC(=O)C(O)(c2ccccc2)c2ccccc2)C1` (stereo not given), the inhibition is 12.9% (inactive).
`Cc1cc(N2C(=O)C3CCCN3C2c2ccc(Cl)c(Cl)c2)no1` (stereo not given): the inhibition is -4.12% (inactive).
Take `O=C(O)COc1ccccc1/C=C1\C(=O)NC(=O)N(CCC2=CCCCC2)C1=O`: the inhibition was 2.61% (inactive).
For `COc1cc(-n2c(=S)[nH]c3ccc(C)cc3c2=O)c(Cl)cc1Cl`, the inhibition is 40.1% (inactive).
Turning to `CN(C)c1nc(N(C)C)nc(N(C#N)CCCl)n1`, the inhibition was 28.9% (inactive).
Consider `CN1CCC(N(C)Cc2cccnc2)CC1`, for which the inhibition is -0.974% (inactive).
As to `COc1cccc(N2C(=O)NC(=O)/C(=C\c3ccc([N+](=O)[O-])s3)C2=O)c1`, the inhibition is 7.01% (inactive).
In the case of `CCCCCn1c(=O)c(C(=O)NCc2ccccn2)c(O)c2ccccc21`, the inhibition is 13.9% (inactive).
Turning to `COC(=O)C1=C(c2cccc(OCc3ccccc3)c2)C[C@@H]2CC[C@H]1N2C(=O)NNCc1ccccc1`, the inhibition was 29.6% (inactive).
On to `CNCC(O)c1cc(F)c(OCc2ccccc2)c(OCc2ccccc2)c1F` (stereo not given), for which the inhibition is 86.6% (active).
For `CCOP(=O)(OCC)C(NC(=O)c1ccc(C)cc1)C(Cl)(Cl)Cl` (stereo not given), the inhibition was -8.99% (inactive).
For the molecule `Cc1nc2ccccc2c(=O)n1-c1ccc(Cl)cc1Cl`, the inhibition was -13.3% (inactive).
Turning to `CCCCn1c(=O)c(C(=O)Nc2ccccc2Cl)c(O)c2ccccc21`, the inhibition is 37.6% (inactive).
On to `O=c1[nH]c(=O)n(-c2ccccc2)c(O)c1C=NC12CN3CN(CN(C3)C1)C2`, for which the inhibition is -21.9% (inactive).
Consider `C[C@]12CC[C@H](O)C[C@H]1CC[C@@H]1C2CC[C@]2(C)[C@@H](C3=CC(=O)OC3)[C@@H](O)C[C@]12O` (stereo not given in full), for which the inhibition was 45.4% (inactive).
`Cc1ccc(Cn2nnnc2CN2CCC(n3nnc4ccccc43)CC2)cc1`: the inhibition was 26.2% (inactive).
As for `COC(=O)[C@@H]1C(OC(=O)c2ccccc2)CC2CCC1N2C` (stereo not given in full), the inhibition was 5.75% (inactive).
For `O=C(c1cc(-c2ccncc2)nc2ccccc12)N1CCC2(CC1)OCCO2`, the inhibition was -28.6% (inactive).
For the molecule `c1cc2c(cc1C1OCC3C(c4ccc5c(c4)OCO5)OCC13)OCO2` (stereo not given), the inhibition is 1.17% (inactive).

The values are drawn from PubChem BioAssay AID485346 (Sanford-Burnham Center for Chemical Genomics, 2010).
